MCF10A rerep: induces DNA re-replication in MCF 10a normal breast cells; Potency, µM (highest dose often 46.1 µM), for the others: at the top dose activity, positive = re-replication, most hits filed as activators; AID 624296; hit rate 2.9% among 350,000; MCF 10A DNA re-replication, Hoechst nuclear intensity, 48 h; further: % of control where 0% means no effect; nearly all actives have a fitted effect of over 50% in size
KB-V1 MDR tox: kills drug-selected multidrug resistant KB-V1 cells. KB-V1 MDR cells viability, CellTiter-Glo, 72 h. Potency, µM (highest dose often 46.1 µM), most hits filed as cytotoxic. hit rate 3.4% among 400,000. AID 1347076; further: on the % scale 0 is the no-effect control and ±100 the full control effect; nearly all actives have a fitted effect of over 60% in size
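Following 72 h at 37 degrees C with compound, KB-V1 cell viability was read by CellTiter-Glo luminescence, medium being phenol-red-free DMEM plus 10% FBS; concentration-response parameters came from normalized, curve-fitted qHTS data.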
KB-3-1 cytotox: kills parental KB-3-1 adenocarcinoma cells; Potency, µM (titrated, usually from 46.1 µM), usual class: cytotoxic; hit rate 1.4% among 400,000; AID 1347075; KB-3-1 viability, CellTiter-Glo ATP luminescence, 72 h; further: on the % scale 0 is the no-effect control and ±100 the full control effect; nearly all actives have a fitted effect of over 60% in size
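Using CellTiter-Glo luminescence, growth of non-resistant KB-3-1 adenocarcinoma cells is assessed 72 h after pin-tool compound addition at 37 °C. Normalized responses across the concentration series yield fitted curves.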
SW480 rerep: induces DNA re-replication in SW480 colon adenocarcinoma cells | SW480 DNA re-replication, Hoechst DNA content imaging, 48 h | hit rate 1.8% among 340,000 | Potency, µM (highest dose often 46.1 µM), for inactives: top-dose re-replication activation, most hits filed as activators; further: % of control where 0% means no effect; nearly all actives have a fitted effect of over 55% in size
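First, 250 cells per well were seeded. Next, compound or vehicle (23 nL) was pinned in, plates sat 48 hr at 37 C. Finally Hoechst was added for 40 min before fluorescence scanning.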
PINK1 modulator: PINK1 expression modulation; PINK1 immunofluorescence, high-content cytometry, 24 h; Potency, µM (highest dose often 76.6 µM), for the others: top-dose activation (PINK1 increase), most hits filed as activators; hit rate 0.2% among 410,000; active means well fitted activation curve with a large enough effect; inconclusive means small, poorly fitted or top-dose-only effect; cell line not stated here; further: % of control where 0% means no effect; nearly all actives have a fitted effect of over 65% in size
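PINK1 protein level read as immunofluorescence by microplate cytometer in a fixed, stained stable cell line after 24 h exposure to five compound concentrations, with CCCP as control.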
Numbers without * were called inactive; i = inactive; ? = inconclusive; · = not tested or not shown; ! = not confirmed by another sample; [ ] = remark or other dose. Hits are enriched below; roughly 6.7% of the tested compounds scored in any of these assays. Unless noted, the call rests on the fitted dose curve; in most records, active means well fitted curve in the direction sought with a large enough effect; inconclusive means small, poorly fitted or top-dose-only effect, or another doubt; inactive means no such curve, though single readings can be large; an effect the other way counts as inactive or inconclusive. Potency means the concentration at half of the fitted maximal effect.

SMILES | MCF10A rerep | KB-V1 MDR tox | KB-3-1 cytotox | SW480 rerep | PINK1 modulator
Cc1ccccc1CN1Cc2cccc3c2[C@H](C=CC3)CC1=O | · | ? | i | · | ·
O=C(NC1CCCCC1)C(c1ccc(O)cc1)N(CC1CCCO1)C(=O)C1COc2ccccc2O1 (configuration not stated) | 0% | 21µM* | i | 10% | -1%
Cc1ccc(C(=O)Nc2nnc(CC(=O)N/N=C/c3ccncc3)s2)cc1 | 0% | i | i | 21µM* | 2%
COc1ccc(CNC(=O)c2cc3cc(OC)ccc3oc2=O)cc1 | 16µM* | ? | 15µM*! | -8% | 11%
CC(=O)N1CCC[C@@]2(CCN(C(=O)Nc3ccccc3)C2)C1 | · | · | · | · | -1%
CCOC(=O)C1(Cc2cccc(F)c2)CCN(Cc2cnn(CC)c2)CC1 | ? | i | i | 4% | 1%
COc1ccc(C)cc1NC(=O)CSc1nnc(COc2ccc(C)cc2)n1Cc1ccco1 | 9% | 9.2µM* | i | ? | -1%
O=C(CCN1C(=O)/C(=C/c2ccccc2Cl)SC1=S)NC1C=CS(=O)(=O)C1 (configuration not stated) | 15µM* | i | i | ? | 8%
Cc1nc2cccnc2n1C1CCN(S(=O)(=O)N(C)C)CC1 | · | i | i | · | 0%
CCN1/C(=C/c2ccc3cccc(C)c3[n+]2CC)Sc2ccccc21 | 18% | i | ? | 2% | 4µM*
N#Cc1c(NC(=O)/C=C/c2ccco2)sc2c1CCCC2 | ? | 1µM* | 0.41µM* | ? | 23%
N#C/C(=C\c1c(N2CCCCC2)nc2ccccn2c1=O)C(=O)NCc1ccco1 | -33% | 2.9µM* | ? | 7% | 8%
CN1Cc2c(N3CCOCC3)nc3sc(C(=O)c4ccccc4)c(N)c3c2CC1(C)C | 21µM* | i | i | ? | 3%
Cc1cc(N=Cc2c(O)ccc3ccccc23)no1 | 12% | ? | i | -4% | -5%[38.3 µM]
COc1ccc2sc3c(=O)[nH]c4ccccc4c3c2c1 | ? | ? | ? | 5% | -2%
CSc1ccccc1CNC(=O)C1(C)CCCN1CC(C)C (configuration not stated) | · | i | i | · | 9%
COc1ccc(NC(=O)c2oc3ccccc3c2NC(=O)Cc2coc3ccc(C)cc23)cc1 | · | i | i | · | 3%
CCN(CC)c1ccc2cc(C#N)c(=O)oc2c1 | 9% | i | i | 1% | ?
CCC(C)(C)n1nnnc1CN1CCC(NC(=O)c2ccccc2C)CC1 | 6% | i | i | -4% | -1%
Cc1noc(C)c1C(=O)N1CCC(Cc2ccccc2)CC1 | 6% | 15µM* | i | -2% | -3%[38.3 µM]
CCOc1ccc(S(=O)(=O)N(C)CCO)cc1-c1nc2c(C(C)(C)C)nn(C)c2c(=O)[nH]1 | 1% | 10µM* | ? | -8% | 2%
COc1ccccc1N1CCN(c2ccc(-c3nc(-c4ccccc4)no3)cc2[N+](=O)[O-])CC1 | · | i | i | · | -1%
Cc1nc(NC(=O)CSc2ccc(-c3nc4ccccc4[nH]3)cn2)sc1C | 18µM* | i | i | 5% | 9%
CC(=O)N1c2ccccc2Oc2cc3ccccc3cc21 | -1% | i | i | 13% | -1%
Cc1ccc(NC(=O)Cn2c(=O)n(-c3ccc(C)cc3)c(=O)c3ccc(C(=O)NCc4ccccc4Cl)cc32)cc1 | · | i | ? | · | 10%
SMILES | MCF10A rerep | KB-V1 MDR tox | KB-3-1 cytotox | SW480 rerep | PINK1 modulator
CC1=C(C(=O)N2CCOCC2)CC(CC(=O)NCc2cccc3ccccc23)C(=O)N1Cc1ccc(C(C)(C)C)cc1 (configuration not stated) | · | ? | ? | · | -1%
O=S(Cc1ccc(Br)cc1)Cc1nnc(SCc2ccc(Cl)cc2)n1-c1ccccc1 (configuration not stated) | ? | 2.3µM* | ? | -4% | 5%
COc1cc(/C=C2\SC(=S)N(Nc3ncc(C(F)(F)F)cc3Cl)C2=O)ccc1O | ? | i | i | 11% | 3%
Cc1ccc(C)c(N2CCN(C(=O)c3ccc4nc(-c5ccco5)c(-c5ccco5)nc4c3)CC2)c1 | ? | ? | 18µM* | 18µM* | 6%[38.3 µM]
O=C(NC1CCCC1)C(c1ccc(Cl)cc1)N(Cc1ccc(F)cc1)C(=O)CCl (configuration not stated) | 16% | i | i | ? | -2%
CCN(CC)c1ccc(NC(=O)c2ccc3c(c2)OCO3)c(C)c1 | ? | i | ? | 25% | 4%
COCc1nc2ccccc2n1Cc1cccc(C)c1 | -1% | 16µM*! | i | -6% | 2%
C(=C\c1ccccc1)/C=N/Nc1nc2ccccc2[nH]1 | 4.6µM* | i | 15µM* | ? | 9%
Cc1ccc2oc(C(=O)NC3CCS(=O)(=O)C3)cc(=O)c2c1 (configuration not stated) | 1% | ? | i | 21µM* | 1%
CCOC(=O)C1(Cc2ccccc2C(F)(F)F)CCN(Cc2ccc(COC)o2)CC1 | ? | ? | 18µM* | 29% | 1%
Cc1nc(NCc2ccc3nsnc3c2)sc1-c1ccn(C)n1 | · | · | · | · | 2%
CCCOc1ccc(C2C(C(=O)c3cc4ccccc4o3)=C(O)C(=O)N2c2cc(C)on2)cc1 (configuration not stated) | 19% | i | ? | ? | 25µM*
Cc1ccc(C(=O)Nc2cc3[nH]c(=O)oc3cc2C)cc1 | -3% | i | ? | 3% | -2%
Cc1noc(-c2ccc(Cl)cc2)c1C(=O)O/N=C(\N)c1ccc(C(C)(C)C)cc1 | ? | 18µM* | ? | -2% | -2%
C#CCOC(=O)Nc1cccn(Cc2c(Cl)cccc2Cl)c1=O | ? | ? | 10µM* | ? | -1%
N#CC1=C(N)C2=CCCC[C@H]2[C@H](c2ccccc2)C1(C#N)C#N | ? | ? | i | 4% | 3%
N#Cc1cccnc1N1CCN(C(=O)c2cccs2)CC1 | 4% | i | i | -6% | -1%
O=C(/C=C/c1c(F)cccc1Cl)c1ccc(O)cc1 | 3.3µM* | i | ? | ? | 15%
N#C/C(=C\Nc1ccc2c(c1)OCCO2)c1nc2ccccc2[nH]1 | ? | 15µM* | ? | ? | -1%
O=C(NCCc1ccccc1)C1CCCN1C(=O)Nc1ccc(Cl)cc1 (configuration not stated) | -3% | i | ? | -11% | 0%
CCC(=O)c1ccc(OCC(O)Cn2c(C)nc3ccccc32)cc1 (configuration not stated) | 5% | 8.2µM* | i | 3% | -1%
COc1ccc(-c2cc(C(=O)N3CCN(c4ccccc4)CC3)no2)cc1 | ? | 21µM*! | ? | -6% | 6%
Cc1c(Cl)cccc1NC(=O)Cn1cc(C(=O)C2CCCCC2)c2ccccc21 | · | · | · | · | 8%
O=C(c1ccc(Cl)cc1)N(Cc1ccco1)C1CCS(=O)(=O)C1 (configuration not stated) | -4% | i | i | -12% | 1%
Cc1ccccc1C(=O)Nc1nc(-c2ccc(Br)cc2)ns1 | · | · | · | · | 25µM*
